In all, about 5,500 compounds went through this assay and about 2,000 (36%) were called active. Not shown: some 18% with an inconclusive outcome. This is one part of the list. Unmarked numbers belong to inactive results. No stated cut-off is given here; in the data, active means normalized growth mostly below about 0.91 (no sharp cut-off); inconclusive means no clear call, values can overlap the other calls; inactive means mostly above about 0.92.
Assay: chemical genetic growth profiling, strain panel (AID 1159580);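 further: tested at 20 µM; growth read once vehicle control cultures reached saturation at 30 °C; 1 = growth at the plate median or of vehicle wells; lower values mean less growth of the strain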
Conditions: growth OD
[1] = S. cerevisiae deletion strains, locus YDR150W, strain NUM1, hits give low values
[2] = S. cerevisiae deletion strains, locus YMR263W, strain SAP30, hits give low values
[3] = S. cerevisiae deletion strains, locus YMR307W, strain GAS1, hits give low values
[4] = S. cerevisiae deletion strains, locus YNL322C, strain KRE1, hits give low values
[5] = S. cerevisiae deletion strains, locus YPL241C, strain CIN2, hits give low values

C[C@]12CCC3c4ccc(OC(=O)CCC(=O)O)cc4CCC3C1CCC2=O (some centres undefined)
normalized growth (S. cerevisiae deletion strains, locus YAL013W, strain DEP1, hits give low values): 0.981
normalized growth (S. cerevisiae deletion strains, locus YBR021W, strain FUR4, hits give low values): 0.85
normalized growth (S. cerevisiae deletion strains, locus YBR229C, strain ROT2, hits give low values): 1.01
normalized growth (S. cerevisiae deletion strains, locus YCL029C, strain bik1, hits give low values): 0.97
normalized growth (S. cerevisiae deletion strains, locus YDL035C, strain GPR1, hits give low values): 0.871
normalized growth (S. cerevisiae deletion strains, locus YDL074C, strain BRE1, hits give low values): 0.872
normalized growth (S. cerevisiae deletion strains, locus YDL101C, strain DUN1, hits give low values): 0.999
normalized growth (S. cerevisiae deletion strains, locus YDL134C, strain PPH21, hits give low values): 1
normalized growth (S. cerevisiae deletion strains, locus YDL185W, strain tfp1, hits give low values): 0.951
normalized growth (S. cerevisiae deletion strains, locus YDL192W, strain arf1, hits give low values): 0.916 (active)
normalized growth (S. cerevisiae deletion strains, locus YDR101C, strain arx1, hits give low values): 0.984
normalized growth [1]: 0.998
normalized growth (S. cerevisiae deletion strains, locus YDR162C, strain NBP2, hits give low values): 0.785 (active)
normalized growth (S. cerevisiae deletion strains, locus YDR318W, strain mcm21, hits give low values): 0.926
normalized growth (S. cerevisiae deletion strains, locus YDR388W, hits give low values): 0.98
normalized growth (S. cerevisiae deletion strains, locus YDR502C, strain sam2, hits give low values): 0.933
normalized growth (S. cerevisiae deletion strains, locus YEL061C, strain CIN8, hits give low values): 1
normalized growth (S. cerevisiae deletion strains, locus YER110C, hits give low values): 0.965
normalized growth (S. cerevisiae deletion strains, locus YER155C, strain BEM2, hits give low values): 1.01
normalized growth (S. cerevisiae deletion strains, locus YER167W, strain BCK2, hits give low values): 0.944
normalized growth (S. cerevisiae deletion strains, locus YGL078C, strain dbp3, hits give low values): 1
normalized growth (S. cerevisiae deletion strains, locus YGL086W, strain mad1, hits give low values): 0.922 (active)
normalized growth (S. cerevisiae deletion strains, locus YGL248W, strain PDE1, hits give low values): 1.01
normalized growth (S. cerevisiae deletion strains, locus YGR078C, strain PAC10, hits give low values): 0.949
normalized growth (S. cerevisiae deletion strains, locus YGR135W, strain pre9, hits give low values): 0.936
normalized growth (S. cerevisiae deletion strains, locus YGR229C, strain SMI1, hits give low values): 1.03
normalized growth (S. cerevisiae deletion strains, locus YGR252W, strain gcn5, hits give low values): 0.783
normalized growth (S. cerevisiae deletion strains, locus YHR030C, strain SLT2, hits give low values): 1
normalized growth (S. cerevisiae deletion strains, locus YHR079C, strain IRE1 (second series), hits give low values): 0.99
normalized growth (S. cerevisiae deletion strains, locus YHR094C, strain hxt1, hits give low values): 0.993
normalized growth (S. cerevisiae deletion strains, locus YHR129C, strain ARP1, hits give low values): 0.996
normalized growth (S. cerevisiae deletion strains, locus YHR200W, strain rpn10, hits give low values): 0.955
normalized growth (S. cerevisiae deletion strains, locus YIL066C, strain RNR3, hits give low values): 0.879
normalized growth (S. cerevisiae deletion strains, locus YIL073C, strain SPO22, hits give low values): 0.806
normalized growth (S. cerevisiae deletion strains, locus YIL125W, strain kgd1, hits give low values): 0.992
normalized growth (S. cerevisiae deletion strains, locus YIR030C, strain dcg1, hits give low values): 0.996
normalized growth (S. cerevisiae deletion strains, locus YJL095W, strain BCK1, hits give low values): 0.946
normalized growth (S. cerevisiae deletion strains, locus YJL134W, strain LCB3, hits give low values): 1.01
normalized growth (S. cerevisiae deletion strains, locus YJL168C, strain set2, hits give low values): 1
normalized growth (S. cerevisiae deletion strains, locus YJL187C, strain SWE1 (second series), hits give low values): 0.974
normalized growth (S. cerevisiae deletion strains, locus YJR043C, strain POL32, hits give low values): 0.911
normalized growth (S. cerevisiae deletion strains, locus YJR075W, strain HOC1, hits give low values): 0.968
normalized growth (S. cerevisiae deletion strains, locus YKL009W, strain mrt4, hits give low values): 0.884
normalized growth (S. cerevisiae deletion strains, locus YKL068W, hits give low values): 1
normalized growth (S. cerevisiae deletion strains, locus YKL085W, strain MDH1 (second series), hits give low values): 1.01
normalized growth (S. cerevisiae deletion strains, locus YKL085W, strain MDH1, hits give low values): 1.01
normalized growth (S. cerevisiae deletion strains, locus YKL190W, strain CNB1, hits give low values): 0.991
normalized growth (S. cerevisiae deletion strains, locus YKR001C, strain vps1, hits give low values): 0.836 (active)
normalized growth (S. cerevisiae deletion strains, locus YLR039C, strain RIC1, hits give low values): 0.578 (active)
normalized growth (S. cerevisiae deletion strains, locus YLR058C, strain SHM2, hits give low values): 0.985
normalized growth (S. cerevisiae deletion strains, locus YLR102C, strain apc9, hits give low values): 1.01
normalized growth (S. cerevisiae deletion strains, locus YLR262C, strain YPT6, hits give low values): 0.559 (active)
normalized growth (S. cerevisiae deletion strains, locus YLR268W, strain sec22, hits give low values): 0.976
normalized growth (S. cerevisiae deletion strains, locus YLR330W, strain CHS5, hits give low values): 0.986
normalized growth (S. cerevisiae deletion strains, locus YLR342W, strain FKS1 (second series), hits give low values): 0.81
normalized growth (S. cerevisiae deletion strains, locus YLR371W, strain rom2, hits give low values): 0.97
normalized growth (S. cerevisiae deletion strains, locus YLR418C, strain cdc73, hits give low values): 0.914
normalized growth (S. cerevisiae deletion strains, locus YML016C, strain PPZ1, hits give low values): 0.985
normalized growth (S. cerevisiae deletion strains, locus YML032C, strain rad52, hits give low values): 0.903 (active)
normalized growth (S. cerevisiae deletion strains, locus YML124C, strain tub3, hits give low values): 1
normalized growth (S. cerevisiae deletion strains, locus YMR078C, strain ctf18, hits give low values): 0.965
normalized growth (S. cerevisiae deletion strains, locus YMR223W, strain ubp8, hits give low values): 0.914
normalized growth [2]: 0.971
normalized growth [3]: 0.91
normalized growth (S. cerevisiae deletion strains, locus YNL067W, strain RPL9B, hits give low values): 0.944
normalized growth (S. cerevisiae deletion strains, locus YNL128W, strain TEP1, hits give low values): 0.995
normalized growth (S. cerevisiae deletion strains, locus YNL153C, strain GIM3, hits give low values): 1
normalized growth (S. cerevisiae deletion strains, locus YNL233W, strain BNI4, hits give low values): 0.989
normalized growth (S. cerevisiae deletion strains, locus YNL250W, strain rad50, hits give low values): 0.952
normalized growth (S. cerevisiae deletion strains, locus YNL271C, strain bni1, hits give low values): 0.964
normalized growth (S. cerevisiae deletion strains, locus YNL298W, strain CLA4, hits give low values): 0.886 (active)
normalized growth (S. cerevisiae deletion strains, locus YNL307C, strain MCK1, hits give low values): 0.765 (active)
normalized growth [4]: 0.992
normalized growth (S. cerevisiae deletion strains, locus YNR052C, strain pop2, hits give low values): 0.873 (active)
normalized growth (S. cerevisiae deletion strains, locus YOL006C, strain TOP1, hits give low values): 0.787
normalized growth (S. cerevisiae deletion strains, locus YOL012C, strain htz1): 1.6
normalized growth (S. cerevisiae deletion strains, locus YOL147C, strain pex11, hits give low values): 0.978
normalized growth (S. cerevisiae deletion strains, locus YOR061W, strain CKA2, hits give low values): 0.993
normalized growth (S. cerevisiae deletion strains, locus YOR069W, strain VPS5, hits give low values): 1
normalized growth (S. cerevisiae deletion strains, locus YOR136W, strain idh2, hits give low values): 0.995
normalized growth (S. cerevisiae deletion strains, locus YOR144C, strain elg1, hits give low values): 0.986
normalized growth (S. cerevisiae deletion strains, locus YOR184W, strain ser1, hits give low values): 0.675 (active)
normalized growth (S. cerevisiae deletion strains, locus YOR316C, strain cot1, hits give low values): 0.997
normalized growth (S. cerevisiae deletion strains, locus YPL055C, strain LGE1, hits give low values): 0.874
normalized growth [5]: 1
normalized growth (S. cerevisiae deletion strains, locus YPR119W, strain clb2, hits give low values): 1.01
normalized growth (S. cerevisiae deletion strains, locus YPR141C, strain kar3, hits give low values): 0.997
normalized growth (S. cerevisiae deletion strains, locus YPR163C, strain tif3, hits give low values): 0.961
normalized growth (S. cerevisiae deletion strains, locus YPR167C, strain met16, hits give low values): 0.998
normalized growth (S. cerevisiae deletion strains, strain wtn01, hits give low values): 0.929
normalized growth (S. cerevisiae strains, strain wild type, hits give low values): 0.95

C[C@]12CC[C@@H]3c4ccc(O)cc4CC[C@H]3[C@@H]1CCC2=O
normalized growth (S. cerevisiae deletion strains, locus YAL040C, strain CLN3, hits give low values): 0.996
normalized growth (S. cerevisiae deletion strains, locus YCL061C, strain MRC1 (second series), hits give low values): 1.01
normalized growth [1]: 1
normalized growth (S. cerevisiae deletion strains, locus YDR363W, strain ESC2, hits give low values): 1
normalized growth (S. cerevisiae deletion strains, locus YER002W, strain NOP16, hits give low values): 0.995
normalized growth [2]: 1
normalized growth [3]: 1
normalized growth (S. cerevisiae deletion strains, locus YNL175C, strain NOP13, hits give low values): 0.985
normalized growth (S. cerevisiae deletion strains, locus YNL197C, strain WHI3, hits give low values): 1
normalized growth (S. cerevisiae deletion strains, locus YNL224C, strain SQS1, hits give low values): 1
normalized growth [4]: 0.987
normalized growth (S. cerevisiae deletion strains, locus YOR083W, strain WHI5 (second series), hits give low values): 0.905
normalized growth [5]: 1

Reference: PubChem BioAssay AID1159580 (chemical genetic matrix, 2015)
